Where a chain is given by its changes, count along the chain named.

Experiment in all cases: PBM; 200 nM protein, PBS
Common to all, as to conditions: dsDNA, one strand shown

In assay [1] the target is T1, SIX6 (Homo sapiens, UniProt O95475 114-200, L167I).
T1 sequence: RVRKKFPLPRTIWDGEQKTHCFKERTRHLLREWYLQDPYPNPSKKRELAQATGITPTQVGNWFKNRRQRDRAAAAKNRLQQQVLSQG

Assay [2] addresses T2, SIX6 (Homo sapiens, UniProt O95475 114-200, L143V).
T2 sequence: T1 sequence with L30V, I54L

For assay [3], the target named is T3, SIX6 (Homo sapiens, UniProt O95475 114-200, H141N).
T3 sequence: T1 sequence with H28N, I54L

The target in assay [4] is T4, SIX6 (Homo sapiens, UniProt O95475 114-200, T165P).
T4 sequence: T1 sequence with T52P, I54L

Assay [5] deals with T5, SIX6 (Homo sapiens, UniProt O95475 114-200, L167M).
T5 sequence: T1 sequence with I54M

The target of assay [6] is T6, SIX6 (Homo sapiens, UniProt O95475 114-200, L143M).
T6 sequence: T1 sequence with L30M, I54L

Assay [7] deals with T7, SIX6 (Homo sapiens, UniProt O95475 114-200, L143I).
T7 sequence: T1 sequence with L30I, I54L

Assay [8] addresses T8, SIX6 (Homo sapiens, UniProt O95475 114-200, T165G).
T8 sequence: T1 sequence with T52G, I54L

The target in assay [9] is HOXA2 (Homo sapiens, UniProt O43364 129-215, R185T).
The target of assay [10] is T9, SIX6 (Homo sapiens, UniProt O95475 114-200, T139Q).
T9 sequence: T1 sequence with T26Q, I54L

Assay [11] concerns the target T10, SIX6 (Homo sapiens, UniProt O95475 114-200, T165A).
T10 sequence: T1 sequence with T52A, I54L

Assay [12] deals with T11, SIX6 (Homo sapiens, UniProt O95475 114-200, L167V).
T11 sequence: T1 sequence with I54V

The target in assay [13] is T12, SIX6 (Homo sapiens, UniProt O95475 114-200).
T12 sequence: T1 sequence with I54L

Assay [14] addresses VAX1 (Homo sapiens, UniProt Q5SQQ9 86-172).
The target of assay [15] is T13, SIX6 (Homo sapiens, UniProt O95475 114-200, T165I).
T13 sequence: T1 sequence with T52I, I54L

The target in assay [16] is VAX1 (Homo sapiens, UniProt Q5SQQ9 86-172, T142I).
Assay [17] addresses HOXA2 (Homo sapiens, UniProt O43364 129-215).
The target in assay [18] is VAX1 (Homo sapiens, UniProt Q5SQQ9 86-172, K157R).
Assay [19] deals with T14, PAX4 (Homo sapiens, UniProt O43316 9-242, R200K).
T14 sequence: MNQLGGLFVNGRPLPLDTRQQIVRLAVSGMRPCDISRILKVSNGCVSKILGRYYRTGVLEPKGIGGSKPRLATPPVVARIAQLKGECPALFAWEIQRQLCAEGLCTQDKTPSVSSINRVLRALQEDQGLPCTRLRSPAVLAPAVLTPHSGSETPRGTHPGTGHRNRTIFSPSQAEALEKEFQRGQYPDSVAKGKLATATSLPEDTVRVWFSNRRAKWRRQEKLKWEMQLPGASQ

Assay [20] has as its target T15, PAX4 (Homo sapiens, UniProt O43316 9-242).
T15 sequence: T14 sequence with K192R

The target in assay [21] is T16, PAX4 (Homo sapiens, UniProt O43316 9-242, R200Q).
T16 sequence: T14 sequence with K192Q

For assay [22], the target named is T17, PAX4 (Homo sapiens, UniProt O43316 9-242, F177V).
T17 sequence: T14 sequence with F169V, K192R

Assay [23] deals with T18, PAX4 (Homo sapiens, UniProt O43316 9-242, F177Y).
T18 sequence: T14 sequence with F169Y, K192R

Assay [24] concerns the target T19, PAX4 (Homo sapiens, UniProt O43316 9-242, R227W).
T19 sequence: T14 sequence with K192R, R219W

Assay [25] addresses ALX4 (Homo sapiens, UniProt Q9H161 200-286).
Assay [26] deals with ALX4 (Homo sapiens, UniProt Q9H161 200-286, Q225E).
Assay [27] concerns the target MSX2 (Homo sapiens, UniProt P35548 130-214, R199I).
For assay [28], the target named is ALX1 (Homo sapiens, UniProt Q15699 118-204, L144V).
Assay [29] has as its target ALX1 (Homo sapiens, UniProt Q15699 118-204, L144R).
Assay [30] concerns the target MSX2 (Homo sapiens, UniProt P35548 130-214).
The target in assay [31] is MSX2 (Homo sapiens, UniProt P35548 130-214, F161Y).
Assay [32] concerns the target ALX1 (Homo sapiens, UniProt Q15699 118-204).

MSX2 (Homo sapiens, UniProt P35548 130-214, F161Y), sequence (P35548 130-214 F161Y): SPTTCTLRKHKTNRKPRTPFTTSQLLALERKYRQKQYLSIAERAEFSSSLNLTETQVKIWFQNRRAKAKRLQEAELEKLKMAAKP
MSX2 (Homo sapiens, UniProt P35548 130-214, R199I), sequence (P35548 130-214 R199I): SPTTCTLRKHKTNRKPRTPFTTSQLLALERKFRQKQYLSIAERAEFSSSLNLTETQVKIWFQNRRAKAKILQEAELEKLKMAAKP
MSX2 (Homo sapiens, UniProt P35548 130-214), sequence (P35548 130-214): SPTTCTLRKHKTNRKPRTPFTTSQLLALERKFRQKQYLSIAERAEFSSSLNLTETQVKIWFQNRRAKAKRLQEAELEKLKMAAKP
HOXA2 (Homo sapiens, UniProt O43364 129-215, R185T), sequence (O43364 129-215 R185T): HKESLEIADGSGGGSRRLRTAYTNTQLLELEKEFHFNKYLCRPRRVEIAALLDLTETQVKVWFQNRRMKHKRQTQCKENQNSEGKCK
HOXA2 (Homo sapiens, UniProt O43364 129-215), sequence (O43364 129-215): as the sequence (O43364 129-215 R185T) above, with T57R counted along it
ALX1 (Homo sapiens, UniProt Q15699 118-204), sequence (Q15699 118-204): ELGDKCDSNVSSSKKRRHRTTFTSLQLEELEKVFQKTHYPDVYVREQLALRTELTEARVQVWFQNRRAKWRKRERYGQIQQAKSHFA
VAX1 (Homo sapiens, UniProt Q5SQQ9 86-172, K157R), sequence (Q5SQQ9 86-172 K157R): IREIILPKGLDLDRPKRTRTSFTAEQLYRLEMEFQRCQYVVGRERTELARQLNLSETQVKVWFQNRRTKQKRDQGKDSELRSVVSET
VAX1 (Homo sapiens, UniProt Q5SQQ9 86-172), sequence (Q5SQQ9 86-172): as the sequence (Q5SQQ9 86-172 K157R) above, with R72K counted along it
ALX4 (Homo sapiens, UniProt Q9H161 200-286), sequence (Q9H161 200-286): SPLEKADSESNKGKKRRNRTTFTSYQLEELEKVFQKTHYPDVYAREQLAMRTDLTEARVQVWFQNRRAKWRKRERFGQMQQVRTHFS
ALX1 (Homo sapiens, UniProt Q15699 118-204, L144V), sequence (Q15699 118-204 L144V): as the sequence (Q15699 118-204) above, with L27V counted along it
ALX1 (Homo sapiens, UniProt Q15699 118-204, L144R), sequence (Q15699 118-204 L144R): as the sequence (Q15699 118-204) above, with L27R counted along it
ALX4 (Homo sapiens, UniProt Q9H161 200-286, Q225E), sequence (Q9H161 200-286 Q225E): as the sequence (Q9H161 200-286) above, with Q26E counted along it
VAX1 (Homo sapiens, UniProt Q5SQQ9 86-172, T142I), sequence (Q5SQQ9 86-172 T142I): as the sequence (Q5SQQ9 86-172 K157R) above, with T57I, R72K counted along it

On to AGATATAC, for which the binding signal was 11 upbm affinity estimate (log intensity, higher = more binding, comparable within an allelic series) in assay [1]; 10.4 upbm affinity estimate (log intensity, higher = more binding, comparable within an allelic series) in [2]; 10.8 upbm affinity estimate (log intensity, higher = more binding, comparable within an allelic series) in assay [3]; 9.92 upbm affinity estimate (log intensity, higher = more binding, comparable within an allelic series) in assay [4]; 10.9 upbm affinity estimate (log intensity, higher = more binding, comparable within an allelic series) in assay [5]; 10.9 upbm affinity estimate (log intensity, higher = more binding, comparable within an allelic series) in assay [6]. For the same sequence, the binding signal was 10.4 upbm affinity estimate (log intensity, higher = more binding, comparable within an allelic series) in assay [7]; 11 upbm affinity estimate (log intensity, higher = more binding, comparable within an allelic series) in assay [8]; 8.17 upbm affinity estimate (log intensity, higher = more binding, comparable within an allelic series) in assay [9]; 10.9 upbm affinity estimate (log intensity, higher = more binding, comparable within an allelic series) in assay [10]; 10.8 upbm affinity estimate (log intensity, higher = more binding, comparable within an allelic series) in assay [11]; 10.7 upbm affinity estimate (log intensity, higher = more binding, comparable within an allelic series) in assay [12]. The binding signal is 10.9 upbm affinity estimate (log intensity, higher = more binding, comparable within an allelic series) in assay [13]; 8.24 upbm affinity estimate (log intensity, higher = more binding, comparable within an allelic series) in assay [14]; 10.8 upbm affinity estimate (log intensity, higher = more binding, comparable within an allelic series) in assay [15]; 8.22 upbm affinity estimate (log intensity, higher = more binding, comparable within an allelic series) in assay [16]; 8.19 upbm affinity estimate (log intensity, higher = more binding, comparable within an allelic series) in [17]; 8.23 upbm affinity estimate (log intensity, higher = more binding, comparable within an allelic series) in assay [18].

Consider GGGGGCAA, for which the binding signal in assay [1] was 8.96 upbm affinity estimate (log intensity, higher = more binding, comparable within an allelic series); in assay [2], 9.04 upbm affinity estimate (log intensity, higher = more binding, comparable within an allelic series); in [19] it was 9.18 upbm affinity estimate (log intensity, higher = more binding, comparable within an allelic series); in assay [3], 8.94 upbm affinity estimate (log intensity, higher = more binding, comparable within an allelic series); in assay [4] it was 8.98 upbm affinity estimate (log intensity, higher = more binding, comparable within an allelic series); in [20], 9.24 upbm affinity estimate (log intensity, higher = more binding, comparable within an allelic series). Further, the binding signal in assay [5] was 9.06 upbm affinity estimate (log intensity, higher = more binding, comparable within an allelic series); in assay [6], 8.97 upbm affinity estimate (log intensity, higher = more binding, comparable within an allelic series); in assay [7] it was 8.96 upbm affinity estimate (log intensity, higher = more binding, comparable within an allelic series); in assay [8], 8.89 upbm affinity estimate (log intensity, higher = more binding, comparable within an allelic series); in assay [10], 8.98 upbm affinity estimate (log intensity, higher = more binding, comparable within an allelic series); in assay [11], 9.04 upbm affinity estimate (log intensity, higher = more binding, comparable within an allelic series). Also, the binding signal in assay [21] was 9.19 upbm affinity estimate (log intensity, higher = more binding, comparable within an allelic series); in assay [22], 9.04 upbm affinity estimate (log intensity, higher = more binding, comparable within an allelic series); in assay [12], 8.9 upbm affinity estimate (log intensity, higher = more binding, comparable within an allelic series); in assay [23], 9.1 upbm affinity estimate (log intensity, higher = more binding, comparable within an allelic series); in assay [13], 8.96 upbm affinity estimate (log intensity, higher = more binding, comparable within an allelic series); in assay [15] it was 9.01 upbm affinity estimate (log intensity, higher = more binding, comparable within an allelic series). For the same sequence, the binding signal in assay [24] was 9.17 upbm affinity estimate (log intensity, higher = more binding, comparable within an allelic series).

Consider CAGGCCCG, for which the binding signal in assay [1] was 8.93 upbm affinity estimate (log intensity, higher = more binding, comparable within an allelic series); in [2] it was 8.77 upbm affinity estimate (log intensity, higher = more binding, comparable within an allelic series); in assay [25] it was 8 upbm affinity estimate (log intensity, higher = more binding, comparable within an allelic series); in assay [3], 8.88 upbm affinity estimate (log intensity, higher = more binding, comparable within an allelic series); in assay [4] it was 8.76 upbm affinity estimate (log intensity, higher = more binding, comparable within an allelic series); in assay [5], 8.82 upbm affinity estimate (log intensity, higher = more binding, comparable within an allelic series). Moreover, the binding signal in assay [6] is 8.79 upbm affinity estimate (log intensity, higher = more binding, comparable within an allelic series); in assay [7], 8.85 upbm affinity estimate (log intensity, higher = more binding, comparable within an allelic series); in assay [26], 7.92 upbm affinity estimate (log intensity, higher = more binding, comparable within an allelic series); in [8], 8.97 upbm affinity estimate (log intensity, higher = more binding, comparable within an allelic series); in [10] it was 9.09 upbm affinity estimate (log intensity, higher = more binding, comparable within an allelic series); in assay [27] it was 9.39 upbm affinity estimate (log intensity, higher = more binding, comparable within an allelic series). Also, the binding signal in [28] was 6.27 upbm affinity estimate (log intensity, higher = more binding, comparable within an allelic series); in assay [11], 8.92 upbm affinity estimate (log intensity, higher = more binding, comparable within an allelic series); in assay [29], 6.24 upbm affinity estimate (log intensity, higher = more binding, comparable within an allelic series); in [30], 9.3 upbm affinity estimate (log intensity, higher = more binding, comparable within an allelic series); in assay [12], 8.87 upbm affinity estimate (log intensity, higher = more binding, comparable within an allelic series); in assay [13] it was 8.81 upbm affinity estimate (log intensity, higher = more binding, comparable within an allelic series). For the same sequence, the binding signal is 8.93 upbm affinity estimate (log intensity, higher = more binding, comparable within an allelic series) in [15]; 9.36 upbm affinity estimate (log intensity, higher = more binding, comparable within an allelic series) in [31]; 6.21 upbm affinity estimate (log intensity, higher = more binding, comparable within an allelic series) in assay [32].

Take CCACCCGC: the binding signal was 9.19 upbm affinity estimate (log intensity, higher = more binding, comparable within an allelic series) in assay [1]; 9.01 upbm affinity estimate (log intensity, higher = more binding, comparable within an allelic series) in [2]; 9.2 upbm affinity estimate (log intensity, higher = more binding, comparable within an allelic series) in assay [3]; 9.04 upbm affinity estimate (log intensity, higher = more binding, comparable within an allelic series) in [4]; 9.21 upbm affinity estimate (log intensity, higher = more binding, comparable within an allelic series) in assay [5]; 9.22 upbm affinity estimate (log intensity, higher = more binding, comparable within an allelic series) in [6]. The binding signal in assay [7] was 9.08 upbm affinity estimate (log intensity, higher = more binding, comparable within an allelic series); in assay [8] it was 9.26 upbm affinity estimate (log intensity, higher = more binding, comparable within an allelic series); in [10], 9.36 upbm affinity estimate (log intensity, higher = more binding, comparable within an allelic series); in assay [27], 9.63 upbm affinity estimate (log intensity, higher = more binding, comparable within an allelic series); in assay [11] it was 9.23 upbm affinity estimate (log intensity, higher = more binding, comparable within an allelic series); in assay [30], 9.57 upbm affinity estimate (log intensity, higher = more binding, comparable within an allelic series). The binding signal in assay [12] was 9.16 upbm affinity estimate (log intensity, higher = more binding, comparable within an allelic series); in assay [13], 9.18 upbm affinity estimate (log intensity, higher = more binding, comparable within an allelic series); in assay [15], 9.15 upbm affinity estimate (log intensity, higher = more binding, comparable within an allelic series); in assay [31], 9.69 upbm affinity estimate (log intensity, higher = more binding, comparable within an allelic series).

The record behind these values is paper PMC11006913.
